± gives the standard deviation. Over roughly 8,200 sequences, “pre-steady-state target cleavage rate” has its median near 0.024; the highest 2% begin near 1.3. The sample as a whole holds a higher share of the highest values than the screen did.
Tested on: MIWI (PIWIL1) piRISC loaded with L1MC piRNA (30 nt)
Test: pre-steady-state target cleavage rate (min^-1); MIWI and MILI are mouse PIWI proteins and EfPiwi is from a freshwater sponge; tags in brackets are library labels; higher = faster piRNA-guided slicing of the target
Conditions: guide: L1MC piRNA 5'p-UAACUAAAUACUAUGCAAGCUGUAGGUCCU
Procedure, shortened: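 In this Cleave-'n-Seq assay, uncleaved targets were sequenced and normalised to depth and to weakly complementary targets. They came from a transcribed, DNA-blocked target RNA library […] mixed with 1 nM active affinity-purified piRISC carrying one synthetic guide, with or without 500 nM GTSF1 partner protein, in HEPES–potassium acetate buffer at 33 °C for 0–8 or 0–960 min. After three trials were pooled and k3 was capped at 0.0001 min^-1, the pre-steady-state cleavage rate was obtained from a burst-and-steady-state fit.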

[1] = auxiliary factor: 500 nM mouse GTSF1
[2] = auxiliary factor: none (no GTSF1)
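Further: 1 nM active piRISC with 0.1 nM target library at 33 °C single turnover.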

Row | Sequence | pre-steady-state target cleavage rate [1] | pre-steady-state target cleavage rate [2]
1 | UCCUGGAACAGCUUGCAUAGUAUAAACAAA | 0.18 ± 0.043 | 
2 | AGGACCUACAGCUUGCAUAGUAAAAAGUUA | 0.489 ± 0.058 | 0.00574 ± 0.0034
3 | AGGACCUACAGCUAGCAUAGUAUUUACAAA | 0.474 ± 0.071 | 
4 | UCCUGCUACAGCUUGCAUACAAUUUAGUAA | 0.0165 ± 0.008 | 
5 | UCGACCUACAUCUUGCAUAGUAUUUAGUUA | 1.61 ± 0.043 | 0.077 ± 0.014
6 | AGGACGUACAGCUUGGAUAGUAUUUAGUUA | 1.36 ± 0.067 | 0.0579 ± 0.0083
7 | UCCUGCUACAGCUUGCAUAGUAUUUUCAUA | 0.295 ± 0.055 | 
8 | UCCUGGAACAGCAUGCAUAGUAUUUAGUAA | 0.695 ± 0.061 | 0.0107 ± 0.0026
9 | AGCACGUACAGCUUGCAUAGUAUUUAGUUA | 1.28 ± 0.043 | 0.064 ± 0.011
10 | AGGACCUACAGCUCGCAUAGUAUUUAGUUA | 1.35 ± 0.068 | 0.0694 ± 0.013
11 | UCGACCUAGCAGCUUGCAUAGUAUUUAGUUA | 1.34 ± 0.058 | 0.0726 ± 0.016
12 | UCCUGGAUGUCCUUGCUAUGUAUUUAGUAA | 0.00637 ± 0.0038 | 
13 | AGGACCAACAGCUUGCAUAGUAUAUAGUUA | 0.775 ± 0.054 | 0.0604 ± 0.013
14 | UGGACCUACAGCUUGCAUAGUAUUUAGUUG [g2:g29:cont:t1G] | 0.456 ± 0.037 | 0.0555 ± 0.01
15 | UCCUGGAUGUGCUUGCAUAGUAUUUAGGUA | 0.0938 ± 0.016 | 0.0113 ± 0.0031
16 | UCGACCUACAGCUUGCAUAGUAUUUAGUUG [g2:g28:cont:t1G] | 0.569 ± 0.04 | 0.0703 ± 0.013
17 | UCCUUCUACAGCUUGCAUAGUAUUUAGUUA | 1.02 ± 0.033 | 0.0527 ± 0.0083
18 | UCCUCCAACAGCUUGCAUAGUAUUUAGAUA | 0.491 ± 0.042 | 0.0201 ± 0.0048
19 | UCCUGGAUGAGCAAGCAUAGUAUUUAGUAA | 0.0379 ± 0.01 | 
20 | UCGACCUACAGCUUGCCUAGUAUUUAGUUA | 1.14 ± 0.046 | 0.0457 ± 0.0085
21 | UCCACCUACAGCUUGCAUACUAUAUAGUUA | 0.178 ± 0.022 | 0.0112 ± 0.003
22 | UGGAGGAACAGCUUGCAUAGUAUUUAGAAA | 0.364 ± 0.037 | 0.00934 ± 0.004
23 | UCCUGCAACAGCUUGCAUAGUAUUUAGUAA | 1.22 ± 0.083 | 0.0736 ± 0.021
24 | UCCUCCAACAGCUUGCAUAGUAUUUACUUA | 0.267 ± 0.026 | 0.0243 ± 0.0038
25 | UCCACCUACAGCUUGGAAAGUAUUUAGUUA | 1.01 ± 0.03 | 0.00576 ± 0.0018
26 | AGGACCUACACGCUUGCAUAGUAUUUAGUUA | 1.1 ± 0.065 | 0.0703 ± 0.01

Row | Sequence | pre-steady-state target cleavage rate [1] | pre-steady-state target cleavage rate [2]
27 | UCCUCGUACAGCUUGCAAAGUAUUUAGUUA | 1.32 ± 0.048 | 0.0595 ± 0.012
28 | UGGACCUAUAGCUUGCAUAGUAUUUAGUUA | 1.23 ± 0.054 | 0.0564 ± 0.011
29 | UCCUGGAACAGCUUCCAUAGUAUUUAGAAA | 0.00998 ± 0.0048 | 
30 | UCCUCUACAGCUUGCAUAGUAUUUAGUUA | 1.34 ± 0.047 | 0.0659 ± 0.011
31 | AGGACCUACAGGUUGCAAAGUAUUUAGUUA | 1.21 ± 0.045 | 0.0226 ± 0.0041
32 | AGGACCUACACCUUGCAUAGUAUUAAGUUA | 0.627 ± 0.054 | 0.0334 ± 0.0069
33 | AGGACCUACUGCAUGCAUAGUAUUUAGUUA | 1.3 ± 0.06 | 0.0566 ± 0.01
34 | AGGAGCAACAGCUUGCAUAGUAUUUAGUUA | 1.67 ± 0.069 | 0.0907 ± 0.016
35 | UGGACCUACAGCUUGCAUAGUUAAUAGUAA | 0.0448 ± 0.01 | 
36 | UCCUGGUACACCUUGCAUAGUAUUUAGUAA | 0.334 ± 0.078 | 0.0104 ± 0.0044
37 | UCCUGGAUGAGCUUGCUUAGUAUAUAGUUA | 0.0747 ± 0.013 | 0.0101 ± 0.0035
38 | UCCUGGAUCAGCUUGCAAACUAUUUAGUUA | 0.0815 ± 0.0098 | 0.00677 ± 0.003
39 | UCCUGGAUCAGCUUGCUUAGUAUUUAGAAA | 0.116 ± 0.021 | 0.00482 ± 0.0028
40 | UCCUGGAUCAGCUUGCAUAGUAUUUAGUUA [g2:g22:cont:t1A] | 1.36 ± 0.054 | 0.0516 ± 0.0097
41 | UGGACCUCCAGCUUGCAUAGUAUUUAGUUA | 1.39 ± 0.054 | 0.08 ± 0.014
42 | UGGACCUUCAGCUUGCUUAGUAUUUAGUUA | 1.49 ± 0.09 | 0.0441 ± 0.011
43 | AGGACCUACAGCUUGCAUAGUAUUUAGUUA [g2:g30:cont:t1A] | 1.35 ± 0.057 | 0.0941 ± 0.015
44 | UCCUGCUAGAGCUUGCAUACUAUUUAGUUA | 0.248 ± 0.03 | 0.0221 ± 0.0058
45 | UCCUGGAUGUCGAACGUAAGUAUUUAAUUA | < 0.0001 | 
46 | UCCACCUACAGCUUGCAUAGUAAAUAGUUA | 0.426 ± 0.039 | 0.00722 ± 0.0018
47 | UCGAGCUACAGCUUGCAUAGUAUUUAGAUA | 0.443 ± 0.041 | 0.0206 ± 0.0046
48 | AGGACCAACAGCUUGCAUAGUAUUUAGUUA | 1.4 ± 0.05 | 0.122 ± 0.021
49 | UCGACACUACAGCUUGCAUAGUAUUUAGUUA | 0.961 ± 0.061 | 0.0557 ± 0.0088
50 | UCCACCUACACCUUGCAUAGAAUUUAGUUA | 0.337 ± 0.066 | 0.0107 ± 0.003
51 | AGGACCUACAGCUUGCUUAGUAUAUAGUUA | 0.762 ± 0.071 | 0.0291 ± 0.0082
52 | UGGACGCUACAGCUUGCAUAGUAUUUAGUUA | 1.15 ± 0.076 | 0.0759 ± 0.013

Row | Sequence | pre-steady-state target cleavage rate [1] | pre-steady-state target cleavage rate [2]
53 | UCCACCUACAGCGUUGCAUAGUAUUUAGUUA | 1.03 ± 0.13 | 0.0279 ± 0.005
54 | UGGACCUACAGCUGGCAUAGUAUUUAGUUA | 1.04 ± 0.044 | 0.0463 ± 0.011
55 | UCGACGAUCAGCUUGCAUAGUAUUUAGAAA | 0.494 ± 0.05 | 0.0104 ± 0.0033
56 | UCCUGGAUGUGCUUGCUUAGUAUUUAGUAA | 0.0383 ± 0.008 | 0.0104 ± 0.0033
57 | AGGACCUACAGCUUGCAUUGUAUUUAGUUA | 0.926 ± 0.04 | 0.0656 ± 0.015
58 | UCCACCUACAGCUUGCAUAGUAUUUAGUUG [g2:g27:cont:t1G] | 0.399 ± 0.047 | 0.0371 ± 0.0065
59 | UCCACCUACAGCUUGCUUAGUAUUUAGUUA | 1.16 ± 0.05 | 0.0305 ± 0.0053
60 | UCCUGGAUGAGCUUGCAUAGUGUUUAGUUA | 0.708 ± 0.06 | 0.0494 ± 0.01
61 | AGGACCUACAGGUAGCAUAGUAUUUAGUUA | 1.04 ± 0.054 | 0.00995 ± 0.0022
62 | UCGACCUACAGCUUGCAAUCUAUUUAGAAA | 0.129 ± 0.033 | 
63 | UCCUGGUCCAGCUUGCAUAGUAUUUAGUUA | 0.717 ± 0.055 | 0.0383 ± 0.0079
64 | UCGACCAUGAGCUUGCAUAGUAUUUAGUAA | 0.804 ± 0.049 | 0.0343 ± 0.0083
65 | AGGACCUACAGCUUGGCAUAGUAUUUAGUUA | 1.17 ± 0.17 | 0.0407 ± 0.0099
66 | AGGACGUACAGCUUGCAUAGUAUUUAGAAA | 0.432 ± 0.06 | 0.0172 ± 0.0052
67 | UCCUGGAUGUGCUUGCAUAGUAUUUAGGUUA | 0.191 ± 0.02 | 0.0232 ± 0.0058
68 | UCCUGGAUGUCCUUGCAUAGUAUUUAGCUUA | 0.0471 ± 0.0091 | 0.00476 ± 0.0022
69 | UGGACCUACUGCAUGCAUAGUAUUUAGUUA | 1.27 ± 0.08 | 0.0325 ± 0.0061
70 | UCCUCCUACAGCUUGCAUAGUAUAUUGUUA | 0.368 ± 0.033 | 0.0145 ± 0.0039
71 | UCCUGGAACAGCUUGCAUAGAUUUUAGUAA | 0.0419 ± 0.015 | 
72 | UCGACCUAGAGCUUGCUUAGUAUUUAGUUA | 1.34 ± 0.048 | 0.0282 ± 0.0063
73 | UCCUGGAUCAGGUUGCAAAGUAUUUAGUUA | 0.391 ± 0.036 | 0.0061 ± 0.0023
74 | UCCUGCAACAGCUUGCAUAGUAUAUAGUUA | 0.844 ± 0.063 | 0.0237 ± 0.0057
75 | GGGACCUACAGCUUGCAUAGUAUUUAGUUA | 1.32 ± 0.097 | 0.113 ± 0.025
76 | UCCAGCUACAGCUUGCUUAGUAUUUAGUUA | 0.78 ± 0.039 | 0.0235 ± 0.004
